Source: PubChem BioAssay AID492956 (The Scripps Research Institute Molecular Screening Center, 2010)
Screen size: about 340,000 compounds; about 3,300 (0.97%) were called active.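 How the source made its calls: active means inhibition above the mean over all tested compounds plus 3 SD (cut at about 30% in these data); inactive means the rest.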 For the sample, actives were picked, then their nearest neighbours and some compounds at random.

Molecular target: Platelet-activating factor acetylhydrolase 2, cytoplasmic (Homo sapiens) (UniProt Q99487)
Assay: inhibition of cytoplasmic PAF acetylhydrolase 2 – biochemical, fluorescence polarization, human, primary screen (AID 492956);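 further: inhibitors block probe labeling of enzyme so polarization drops; 0% = enzyme with DMSO and 100% = wells lacking PAFAH2 protein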
Conditions: recombinant PAFAH2, FP-rhodamine activity probe, at 3.39 µM, hits give high values

inhibition, inactive:
COc1ccc(-c2nnc(SCC(=O)Nc3cccnc3Cl)n2C)cc1 0.74%, O=C(COc1ccccc1)Nc1ccc(F)cc1 -4.21%, COCCN(CCOC)c1nc(N)c2c(N)nc3c(c2c1C#N)CC(=O)N3Cc1ccc(Cl)cc1 5.58%, O=C(CSc1nnc(COc2ccc(Cl)cc2)n1Cc1ccco1)N1CCNC1=O 6.03%, COc1ccc(S(=O)(=O)NCC(=O)NCc2cc(=O)n(C)c(=O)n2C)cc1F -4.5%, O=C(C[C@@H]1C/C=C\CCC(=O)OC[C@@H]2CCCN2C1=O)NCCO 15.7%, O=C(COC(=O)CCCN1C(=O)c2cccc3cccc(c23)C1=O)NC1CCS(=O)(=O)C1 (stereo unspecified) 3.81%, COc1ccc(-c2nc3c(s2)CCc2onc(-c4ccc(Br)cc4)c2-3)cc1 -1.79%, NC(=O)c1ccc(NC(=O)COC(=O)c2ccc([N+](=O)[O-])cc2)cc1 0.64%, Cc1c(Cl)cnc(NC(=O)COC(=O)c2ccc(S(=O)(=O)NCc3ccco3)cc2)c1Cl 22.8%, CN(C)[C@@H]1C(=O)C(C(N)=O)=C(O)[C@@]2(O)C(=O)C3=C(O)c4c(O)ccc(Cl)c4[C@@H](O)[C@H]3C[C@@H]12 1.11%, Cc1ccc2oc(=O)ccc2c1 1.28%, CC(=O)N(C1=C(Cl)C(=O)c2ccccc2C1=O)c1ccc(C(=O)O)cc1 10.5%, O=C(O)CCSc1nnc(-c2ccccc2)n1-c1ccccc1 -1.18%, Cc1ccc2c(c1)N(CC(=O)NCC1CCCO1)C(=O)CO2 (stereo unspecified) 3.2%, Cc1ccn2c(=O)nc(SCC(=O)NCc3ccc4c(c3)OCO4)nc2c1 -12.4%, O=C(OCCOc1ccccc1F)c1cc(S(=O)(=O)N2CCOCC2)ccc1F -1.58%, C(#CCN1CCOCC1)CCCN1CCOCC1 6.41%, Cc1ccc(S(=O)(=O)N(NC2=NS(=O)(=O)c3ccccc32)C(=O)c2ccccc2)cc1 -5.48%, Cc1ccc(/C=C/C(=O)O)cc1S(=O)(=O)N1CCC(Cc2ccccc2)CC1 2.39%, O=C1CCc2cc(S(=O)(=O)N3CCC(C(=O)NCc4ccccc4Cl)CC3)ccc2N1 7.4%, O=C(COC(=O)c1ccc(Cl)nc1)NCc1cccs1 5.5%

inhibition, active:
NC(=O)Nc1ccc(C(=O)OCC(=O)NC2CCCc3ccccc32)cc1 (stereo unspecified) 71.5%, COc1ccc(/C=C/C(=O)OCC(=O)NC2CCCCCC2)cc1OC 87.4%, CC(C)(C)c1csc(NC2=NS(=O)(=O)c3ccccc32)n1 36.9%, COc1ccc(C(=O)OCC(=O)c2ccc(Cl)s2)c(OC)c1OC 65.5%
